# BRCA1 expr act: increases BRCA1 expression; AID 624202; Potency, µM (doses to about 46.1 µM), inactives show at the highest dose activation, usual class: activators; hit rate 1.1% among 380,000; MCF7-BRCA1-FFLuc reporter, luminescence, 48 h; response scale: scaled: vehicle 0%, 10 µM genistein 100%; further: nearly all actives have a fitted effect of over 80% in size
#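 48 h compound treatment of MCF7-BRCA1-FFLuc cells (phenol-red free MEM, 37 °C), then 15 min with luciferase substrate and luminescence imaging.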
# Integrin act MD: activators of alpha7 integrin expression for muscular dystrophy | hit rate 0.064% among 350,000 | Potency, µM (doses to about 38.3 µM), for the others: top-dose activation, most hits filed as activators | AID 624291 | alpha7betagal myoblasts, beta-gal FDG fluorescence, 48 h;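 further: 100% = response of the positive control SU9516; nearly all actives have a fitted effect of over 60% in size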
#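 Alpha7betagal+/- myoblasts (passage 13) were plated 16-24 hr, then exposed to compounds (1:260 dilution of DMSO stock) for 48 hours at 37C. After MPER lysis, β-galactosidase reporter activity was read as FDG fluorescence (ex 480/em 540) after 30 minutes.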
# GLP1R ag: agonists of human GLP-1 receptor. P43220. HEK293 GLP-1R CRE-luciferase, luminescence, 4-6 h; cells express a hypersensitive GLP-1R form. Potency, µM (titrated, usually from 45.6 µM), for inactives: at the top dose activation, actives largely listed as activators. hit rate 0.007% among 380,000. AID 624172; further: % of control where 0% means no effect
# Target sequence (P43220 whole entry, looked up): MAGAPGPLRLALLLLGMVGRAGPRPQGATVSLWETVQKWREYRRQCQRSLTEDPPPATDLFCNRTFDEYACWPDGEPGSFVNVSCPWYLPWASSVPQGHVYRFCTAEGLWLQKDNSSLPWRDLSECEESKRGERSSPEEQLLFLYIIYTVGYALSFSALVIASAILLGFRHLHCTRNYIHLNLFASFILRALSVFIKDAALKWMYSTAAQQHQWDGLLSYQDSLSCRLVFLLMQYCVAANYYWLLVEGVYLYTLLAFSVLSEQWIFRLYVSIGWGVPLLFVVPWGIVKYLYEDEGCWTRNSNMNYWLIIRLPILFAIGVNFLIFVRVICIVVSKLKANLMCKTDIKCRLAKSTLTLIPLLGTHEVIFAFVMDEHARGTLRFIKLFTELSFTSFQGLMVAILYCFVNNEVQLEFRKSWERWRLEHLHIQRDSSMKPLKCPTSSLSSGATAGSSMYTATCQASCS
# GLP1R cytotox: cytotoxicity in counter-screen for GLP-1R inverse agonists; hit rate 0.13% among 410,000; AID 624418; HEK293 cAMP-luciferase reporter cells, luminescence, 24 h; Potency, µM (doses to about 38.3 µM), for inactives: at the highest dose activity change, negative = inhibition, hits mostly inhibitors;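 further: loss of luciferase light is scored as toxicity; on the % scale 0 is the no-effect control and ±100 the full control effect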
#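 To flag toxic compounds, the library was rerun on cells for 24 hr at 37 deg C and 5% CO2. Viability-linked luminescence was captured 12 min after adding luciferase detection reagent.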
# GLP-1R inv ag: acts as inverse agonist at human GLP-1 receptor; P43220; HEK293 GLP-1R CRE-luciferase, luminescence, 24 h; GLP-1R form is constitutively active; Potency, µM (doses to about 38.3 µM), for inactives: at the highest dose activity change, negative = inhibition, hits mostly inhibitors; hit rate 1.6% among 410,000; AID 624417; further: on the % scale 0 is the no-effect control and ±100 the full control effect; nearly all actives have a fitted effect of over 55% in size
#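 Luminescence readout: a drop in cAMP-driven luciferase signal flags inverse agonism at a constitutively active GLP-1R stably expressed in HEK293. Compound exposure lasted 24 hr at 37 deg C, 5% CO2.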
# * = called active by the depositor; ? = inconclusive; . = no result shown; ! = a repeat was not active; [ ] = dose if it differs, or a comment. This is a sample that favours compounds with a hit; in the whole collection about 2.7% have one here. The call rests on the fitted dose curve; in most records, active means well fitted curve in the direction sought with a large enough effect; inconclusive means small, poorly fitted or top-dose-only effect, or another doubt; inactive means no such curve, though single readings can be large; an effect the other way counts as inactive or inconclusive. Potency means the concentration at half of the fitted maximal effect.
SMILES,BRCA1 expr act,Integrin act MD,GLP1R ag,GLP1R cytotox,GLP-1R inv ag
Cc1nn(C)c(C)c1CNC(=O)Nc1ccc2c(c1)OCO2,?,-9%,0%,8%[7.66 µM],1%[7.66 µM]
COc1ccc(CCNC(=O)c2ccccc2Cl)cc1OC,10%,4%,4%,-10%,25%
COc1ccc(/C=C/C(=O)Nc2ccc3nc4c(c(Nc5ccc(OC)c(OC)c5)c3c2)CCCC4)cc1,.,.,.,4.5µM*,8.9µM*
CN1CCN(CCCNC(=O)c2ccc(CSCc3cccc(Cl)c3)o2)CC1,-26%,-41%,22%,-16%,10µM*
Cc1ccc(CNC(=O)CSc2nc3ccsc3c(=O)n2-c2ccc(C(=O)O)cc2)cc1,.,.,.,0%,8%
CCCSc1cc(N2CCOCC2)nc(-c2ccccc2Cl)n1,-22%,-9%,8%,-13%,10µM*
c1ccc(N2CCN(c3nc4cc5c(cc4s3)OCO5)CC2)cc1,4µM*!,-35%,-6%,-11%,-19%
CN1CCN(CC(=O)N2c3ccccc3C(C)(c3ccccc3)CC2(C)C)CC1 (stereo not given),-66%,-8%,-10%,-24%,10µM*
CC1CCN(C(=O)CN2c3ccc(C(C)C)cc3-c3ccccc3S2(=O)=O)CC1,.,.,.,-11%,?
CCOC(=O)c1ccc(NC(=S)N(CCCN2CCCCC2)Cc2ccco2)cc1,-8%,?,?,?,11µM*
COc1cccc(NC(=O)C(NCC2CCCCC2)c2ccccc2)c1 (stereo not given),-6%,-6%,8%,-7%,10µM*
CC(C)=CCCC(C)CN1CCC(N2CCC(C(=O)N3CCOCC3)CC2)CC1 (stereo not given),-7%,-51%,0%,-3%,2.5µM*
Cc1ccc(F)cc1NC(=O)c1ccc(Cn2nc(N3CCN(c4ccccc4)CC3)ccc2=O)o1,.,.,.,-5%,-27%
CC(C)Oc1ccc(CNC(=O)C2COc3ccccc3C2)cc1 (stereo not given),.,.,.,0%,-16%
O=C1c2ccsc2SCCN1Cc1c(F)cccc1Cl,-1%,11%,13%,1%,13µM*
CCC(=O)C1CCCN(C(=O)CCc2nnc(-c3ccc(C(C)=O)s3)o2)C1 (stereo not given),13µM*,-20%,6%,7%,31%
O=C(c1ccc(Cl)c(Cl)c1)N1CCC(=O)N(C(COCc2ccc(Cl)cc2)Cc2ccccc2)CC1 (stereo not given),-34%,-45%,0%,16%,10µM*
COc1cc(Cl)c(NC(=O)c2cc3ccccn3n2)c(OC)c1,.,.,.,-1%,11%
CCc1ccc(-c2nc(CS(=O)CC(=O)NCCc3ccc(C)cc3)c(C)o2)cc1 (stereo not given),.,.,.,-3%,0%
O=C(C[n+]1ccc(-c2cc(C(=O)Nc3cccc(C(F)(F)F)c3)c3ccccc3n2)cc1)c1cccc([N+](=O)[O-])c1,-31%,-52%,-1%,?,11µM*
O=C1c2ccsc2SCCN1Cc1ccc(Cl)cc1Cl,-22%,-6%,-3%,-6%,?
O=C(O)C(=O)Nc1nc(-c2ccc3c(c2)OCCO3)cs1,49%,-40%,6%,0%,8%
CCc1ccccc1NC(=O)CN1C(=O)COc2ccc(S(=O)(=O)Nc3ccccc3)cc21,-11%,.,0%,-8%,-16%
O=C(Cc1ccc(F)cc1)NCCS(=O)(=O)N1CCN(c2cccc(Cl)c2)CC1,-37%,-10%,0%,2%,10µM*
COc1ccc(N2CCN(C(=O)CSc3nc4ccccc4nc3Cc3ccc(Cl)cc3)CC2)cc1,.,.,.,5%,-27%
SMILES,BRCA1 expr act,Integrin act MD,GLP1R ag,GLP1R cytotox,GLP-1R inv ag
COc1ccc(OCc2nc3ccccc3n2Cc2ccc(C(C)(C)C)cc2)cc1,4.5µM*,.,-12%,-10%,8%
C[C@H](CO)N1C[C@H](C)[C@@H](CN(C)S(=O)(=O)c2ccc(F)cc2)Oc2ccc(NC(=O)Nc3ccc(C(F)(F)F)cc3)cc2C1=O,-53%,0%,-4%,-27%,?
COc1cc(/C=N/n2cnnc2)ccc1OCc1ccccc1,84%,9%,8%,-8%,36%
Cc1oc2ncn(C)c(=O)c2c1C(=O)NCCCN1CCCC(C)C1 (stereo not given),0%,.,.,-7%,?
CC(C)(C)NC(=O)C(c1c[nH]c2ccccc12)N(C(=O)Cn1nnc(-c2ccc(Cl)cc2)n1)c1ccccc1F (stereo not given),-56%,33%,-22%,-19%,5µM*
Cc1nn(-c2ccccc2)c(OC(=O)c2cccc(Br)c2)c1S(=O)(=O)c1ccccc1,16%,.,-3%,-8%,13%
Cc1ccc(CSc2nc3c([nH]c4ccccc43)c(=O)n2C)cc1,.,.,.,3%,8%
CC(=O)Nc1ccc(OCC(=O)N2CCC(Cc3ccccc3)CC2)cc1,-16%,-22%,7%,-1%,13µM*
COc1cccc(/C=N/NC(=O)c2cccc(N3CCCC3=O)c2)c1,8.9µM*,?,5%,-3%,4%
CC1Cc2nc(SCC(=O)Nc3ccc4c(c3)OCO4)n(Cc3ccccc3)c(=O)c2S1 (stereo not given),11µM*,9%,-1%,?,0%
O=[N+]([O-])c1ccc(Cl)cc1N/N=C/c1ccncc1,-40%,5.6µM*,-2%,8%,1%
CC(=O)c1ccc(N2CCN(C(=O)Nc3ccc(Cl)cc3)CC2)cc1,3%,22%,1%,5%,8%
OC(Cc1ccccc1Br)c1ncc(-c2cccc(C(F)(F)F)c2)[nH]1 (stereo not given),-54%,.,1%,-29%,10µM*
O=C(O)Cc1cccc(-c2cc(CCCCCCc3ccc(O[C@H]4O[C@H](CO)[C@@H](O)[C@H](O)[C@@H]4O)c(-c4cccc(CC(=O)O)c4)c3)ccc2O[C@H]2O[C@H](CO)[C@@H](O)[C@H](O)[C@@H]2O)c1,.,.,0%,.,.
O=C(O)c1ccc(S(=O)(=O)/N=C2\C=C(Nc3ccccc3F)C(=O)c3ccccc32)cc1,-92%,?,-9%,?,?
COc1cccc(C(=O)NCCSc2ccc(C)cc2)c1,14%,17%,1%,-9%,-3%
COc1ccc(NC(=O)Nc2ccc3c(c2)CCC3)cc1,2.5µM*,0%,-2%,-8%,8%
O=C(Nc1ccc(NC(=O)C2CC2)cc1)c1cccs1,10µM*,?,0%,-7%,-13%
Cc1cccc(NC(=O)NCCc2c[nH]c3ccccc23)c1,0%,4%,3%,-2%,8.9µM*
CCOC(=O)c1cnc(Nc2nc3ccccc3o2)nc1CSc1nnc(C)s1,5µM*,0%,0%,?,0%
O=C(Nc1ccc(F)cc1)NC1CCCCCCC1,?,42%,-1%,-5%,?
CC(=O)c1ccc(OCCCC(=O)Nc2ccc(C)c(S(=O)(=O)N3CCCCC3)c2)cc1,-49%,-50%,10%,-5%,11µM*
Cc1cc2nc(-c3cc(NC(=O)c4cc5ccccc5o4)ccc3Cl)oc2cc1C,.,.,.,13%,-1%
Cc1cc(C)cc(OCC(=O)NNC(=O)c2ccccn2)c1,-32%,-82%,-1%,?,13µM*
COCc1ccc(C(=O)NC2CCCc3c2cnn3-c2cc(C)cc(C)c2)s1 (stereo not given),-1%,-40%,6%,-18%,7.1µM*
CC(CNC(=O)c1ccc2nc(Cc3ccccc3)oc2c1)c1ccccc1 (stereo not given),.,.,.,-13%,11µM*
COc1cc2c(cc1OC)CN(c1ccc(C(F)(F)F)cn1)CC2,13µM*,-55%,21%,-8%,?

# Screening results deposited in PubChem BioAssay by National Center for Advancing Translational Sciences (NCATS).
